# From PubChem BioAssay AID652015 (National Center for Advancing Translational Sciences (NCATS), 2013)
# Inconclusive results are not listed. Calls of active or inactive are those of the source. Calls come from the whole dose curve; as a rule, active = well fitted inhibition curve with a large enough effect; inconclusive = small, poorly fitted or top-dose-only effect; inactive = no such curve, though single readings can be large or run the other way.
# Target: Coelenterazine h 2-monooxygenase (Renilla reniformis) (UniProt P27652)
# Assay: qHTS Assay for Inhibitors of Sea Pansy Luciferase from the GSK Published Protein Kinase Inhibitor Set
# Details: purified Renilla luciferase, luminescence; series mostly up to 57.5 µM; activity change, negative = inhibition: at the top concentration
# Description: FLuc (firefly luciferase) is the prototypical bioluminescent reporter gene from Photinus pyralis.[1] The enzyme catalyzes the oxidation luciferin via luciferin-AMP to produce light. FLuc is used in cell-based reporter gene-based assays for screening small molecule chemical libraries. However, small molecule luciferase inhibitors present in most large chemical libraries are often enriched in the output of high throughput screens using this reporter sometimes complicating interpretation and candidate selection.
# RLuc is a bioluminescent reporter gene luciferase from Renilla reniformis, also known as the sea pansy. RLuc uses the luciferin substrate coelenterazine. RLuc is often used in combination with the nonhomologous luciferase FLuc (firefly luciferease) as a trasfection or pathway normalization control. Recently, non-homologous reporters have been described for high throughput screening 'coincidence' reporter gene strategies.
# 1. Fan F, Wood KV (2007) Bioluminescent assays for high-throughput screening. Assay Drug Dev Technol 5: 127-136.
# 2. Thorne N, Inglese J, Auld DS (2010) Illuminating insights into firefly luciferase and other bioluminescent reporters used in chemical biology. Chem Biol 17: 646-657.
# 3. […] Chem Biol 19: 1060-1072.
# 4. Michelini E, Cevenini L, Mezzanotte L, Coppa A, Roda A (2010) Cell-based assays: fuelling drug discovery. Anal Bioanal Chem 398: 227-238.
# 5. Cheng KC, Inglese J (2012) A coincidence reporter-gene system for high-throughput screening. Nat Methods 9: 937.
# Biochemical renilla luciferase enzyme assay
# NCGC Assay Protocol Summary:
# Reagents: 50mM Tris acetate, pH 7.5; 100uM NaCl; 5uM Coelenterazine H (Promega #S2011); 0.01% Tween-20; 0.05% BSA; 1nM R. reniformis luciferase (Nanolight Technologies #314)
# Control compounds used were a known renilla luciferase inhibitor BTS (Tocris Biosciences #1870) and DMSO.
# Three microliters containing renilla luciferase substrate in buffer (final concentrations: 50mM Tris acetate, pH 7.5, 100uM NaCl, 0.01% Tween-20, 0.05% BSA, 5uM coelenterazine h) are dispensed into each well of a Greiner white, solid-bottom 1536-well format plate using a flying reagent dispenser (FRD). These assay plates were then treated with 23nL of compound or DMSO using a Kalypsys pin tool, which allows for delivery of a 7-point interplate titration of each compound to the assay plate (quantitative HTS), with final compound concentrations ranging from approximately 60uM to 300pM. One microliter of renilla luciferase in 50mM Tris-acetate buffer was then delivered by FRD to each well for a final enzyme concentration of 1nM. Luciferase activity was then measured using an Envision plate reader (PerkinElmer), with an average incubation time of 2 min.
# Potency is the fitted concentration of half-maximal effect.
# Chain of Coelenterazine h 2-monooxygenase (Renilla reniformis) (P27652 whole entry, looked up): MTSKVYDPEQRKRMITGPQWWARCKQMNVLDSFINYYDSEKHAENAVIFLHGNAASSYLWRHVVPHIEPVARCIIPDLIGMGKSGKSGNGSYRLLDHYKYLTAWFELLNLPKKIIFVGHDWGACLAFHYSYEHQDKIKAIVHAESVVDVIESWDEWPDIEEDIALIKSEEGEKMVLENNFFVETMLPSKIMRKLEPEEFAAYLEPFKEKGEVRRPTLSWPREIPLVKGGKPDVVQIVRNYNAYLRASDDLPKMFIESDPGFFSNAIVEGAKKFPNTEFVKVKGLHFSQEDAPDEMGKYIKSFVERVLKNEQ
SMILES,"activity change, negative = inhibition",Potency
COC(=O)c1cncc(C=Cc2c(C)cc(O)cc2C)c1,31.7% (inactive),–
O=C(Nc1n[nH]c2cc(-c3cc(F)ccc3F)ccc12)C1CC1,12.6% (inactive),–
FC(F)(F)CNc1nccc(-c2cnn3ncccc23)n1,64.1% (inactive),–
CN(c1ccc(NC(=O)NCCN2CCOCC2)cc1)c1ccnc(Nc2ccc(CS(C)(=O)=O)cc2)n1,30.7% (inactive),–
CCn1c(-c2nonc2N)nc2cnc(Oc3cccc(NC(=O)c4ccc(N(C)C)cc4)c3)cc21,12.6% (inactive),–
COc1cc(N2CCN(C(C)C)CC2)ccc1Nc1nc(Nc2cccc(F)c2C(=O)O)c2cc[nH]c2n1,8.99% (inactive),–
CC1=C(C(=O)Nc2ccc3[nH]ncc3c2)C(c2ccc3ccccc3c2)CC(=O)N1 (stereo not given),32.4% (inactive),–
CCn1c(-c2nonc2N)nc2cncc(C(=O)NCCNC)c21,39.8% (inactive),–
CN(C)CCNC(=O)Nc1ccc(N(C)c2ccnc(Nc3ccc(CS(C)(=O)=O)cc3)n2)cc1,20.8% (inactive),–
COc1cc(N2CCN(C(C)C)CC2)ccc1Nc1nc(Nc2ccc(F)cc2C(=O)NCC(O)CO)c2cc[nH]c2n1 (stereo not given),29.4% (inactive),–
NC(=O)c1cc(-c2ccncc2)cc(-c2ccccc2)c1N,36.8% (inactive),–
Cc1ccc(O)cc1Nc1ccnc2ccc(S(C)(=O)=O)cc12,30.1% (inactive),–
FC(F)(F)c1cccc(-c2nn3ncccc3c2-c2ccnc(Nc3ccc4c(c3)OCCO4)n2)c1,48.6% (inactive),–
Fc1ccc(-c2c(-c3ccncc3)nc3n2CCS3)cc1,-2.73% (inactive),–
Fc1cccc(COc2ccc(Nc3ncnc4sc(-c5cccs5)cc34)cc2Cl)c1,15.6% (inactive),–
CC(C)COC(=O)c1ccc2[nH]c(O)c(C=Nc3ccc(S(N)(=O)=O)cc3)c2c1,37.1% (inactive),–
COc1cc2ncn(-c3cc(OCc4ccccc4C(F)(F)F)c(C(N)=O)s3)c2cc1OC,18.7% (inactive),–
CCN1CCC(CC(=O)Nc2n[nH]c3nnc(-c4cccc(F)c4F)cc23)CC1,4.99% (inactive),–
CCc1nn2ncccc2c1-c1ccnc(NC2CC2)n1,32.9% (inactive),–
NS(=O)(=O)c1cccc(Nc2cc(-c3ccc(F)cc3)[nH]n2)c1,39.1% (inactive),–

SMILES,"activity change, negative = inhibition",Potency
CCCN1CCC(Oc2cc(Nc3nc(Nc4cccc(F)c4C(N)=O)c4cc[nH]c4n3)c(OC)cc2Cl)CC1,64.1% (inactive),–
COC(=O)Nc1nc2ccc(Oc3ccc(NC(=O)Nc4cccc(Cl)c4)cc3)cc2[nH]1,-8.53% (inactive),–
Nc1nc(-c2ccccn2)c(-c2ccc3ncccc3n2)s1,20.8% (inactive),–
CS(=O)(=O)CCNCc1cc(-c2cc3c(Nc4ccc(OCc5cccc(F)c5)c(Cl)c4)ncnc3s2)cs1,36.3% (inactive),–
c1cnn2ncc(-c3ccnc(NCCCN4CCOCC4)n3)c2c1,20.5% (inactive),–
CNC(=O)c1cc(-c2ccc(F)cc2)cc(-c2ccc(S(=O)(=O)N3CCCC3)cc2)c1N,35.8% (inactive),–
Fc1ccc(-c2ncn(C3CCNCC3)c2-c2ccnc(Oc3ccc4c(c3)OCO4)n2)cc1,13.2% (inactive),–
CCCN(CCS(C)(=O)=O)Cc1ccc(-c2ccc3ncnc(Nc4ccc(OCc5cccc(F)c5)c(Cl)c4)c3c2)o1,42% (inactive),–
CC(C)(CO)CNC(=O)c1ccc2[nH]c(O)c(N=Nc3ccc(S(N)(=O)=O)cc3)c2c1,11.9% (inactive),–
O=C1NC(=O)C(c2ccccc2)=C1Nc1ccccc1,16.4% (inactive),–
NS(=O)(=O)c1ccc(Nc2cc(-c3cccc(O)c3)[nH]n2)cc1,3.85% (inactive),–
COc1cc(Nc2nccc(-c3cnn4ncccc34)n2)cc(OC)c1,3.31% (inactive),–
COc1cc2ncn(-c3cc(OCc4ccccc4S(C)(=O)=O)c(C#N)s3)c2cc1OC,1.76% (inactive),–
CCn1c(-c2nonc2N)nc2cncc(C(=O)N3CCNCC3)c21,43% (inactive),–
FC(F)(F)c1ccc(-c2nn3ncccc3c2-c2ccnc(Nc3ccc4c(c3)OCCO4)n2)cc1,43% (inactive),–
CNC(=O)c1sc(-n2cnc3cc(OC)c(OC)cc32)cc1OCc1ccccc1C(F)(F)F,22.9% (inactive),–
CCNC(=O)OC1CNC(C#Cc2cc3ncnc(Nc4ccc(OCc5cccc(F)c5)c(Cl)c4)c3s2)C1 (stereo not given),39.2% (inactive),–
CNC(=O)c1cncc(C=Cc2ccccc2Cl)c1,5.6% (inactive),–
CN1CCN(Cc2ccc(-c3cc4ncnc(Nc5ccc(OCc6cccc(F)c6)c(Cl)c5)c4s3)o2)CC1,–,20.6 µM (active)
COc1ccc(-c2ccc3c(NC(=O)C4CC4)n[nH]c3n2)cc1,46.2% (inactive),–
